Values without a mark were called inactive.

In this experiment the test system is Schistosoma mansoni schistosomula (Liberian). Kind of experiment: drug effect (1 - score/DMSO control score) (fraction); higher = more antischistosomal effect, active = 0.5 or more; extreme values may be limits of the assay. The settings on record: 48 h; 10 µM. The method, boiled down:
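A plate was valid only if its 0.1% DMSO wells averaged a score of at least 2. Those wells ran beside duplicate wells in which 50 Liberian-strain Schistosoma mansoni schistosomula each, transformed mechanically from cercariae and pre-incubated at least 12 h, met 10 µM compound in Medium 199 with 5% FCS at 37 °C, 5% CO2. Scoring was visual at 10× at 24, 48 and 72 h, from 3 (normal) to 0 (dead) in quarter-point steps. Drug effect was derived from the mean test-well score against the mean DMSO-well score, with negatives set to zero.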
For `O=C(Nc1cnc2ccccc2c1)c1cccc(-n2cnnn2)c1`, the drug effect is under 0.
The value for `Cc1cc(C)n(-c2ccc(NC(=O)C3CCN(Cc4cnc(C)s4)CC3)cc2)n1` was 0.135; that for `Cc1cc(O)nc(-n2nc(C)cc2C)n1` was 0.243.
The value for `O=C(C1CCN(c2nnnn2-c2ccccc2)CC1)N1CCc2ccccc2C1` was 0.111; that for `FC(F)(F)c1cnc(Sc2nnc(-c3ccncc3)o2)c(Cl)c1` was 0.778 (active).
For `COc1cccc(-c2cc3c(Nc4cccnc4)nccc3[nH]2)c1`, the drug effect was 0.135.
For `CCN(CC)CCCCCCNc1cc(OC)cc2c(C)ccnc12`, the drug effect was 0.135.
As to `Cc1ncc(-c2ccnc(Nc3ccc(S(C)(=O)=O)cc3)n2)n1C(C)C`, the drug effect is 0.135.
For `N=C(N)Nc1ccc(-c2ccc(-c3ccc(N=C(N)N)c(Cl)c3)o2)cc1Cl` the value was under 0; for `O=C(Nc1ccccc1)c1ccc(-c2cc3ccncc3cc2OC2CCNCC2)s1`, 0.459; for `CC1CCCCN1C(=O)NCCc1coc(-c2ccc(F)cc2)n1` (stereo unspecified), 0.25.
For `Cc1ccc(Oc2ccc(NC(=O)CNc3ccccc3N3CCCC3=O)cc2)cc1` the value was 0.333.
For `Nc1ncnc2[nH]nc(Cc3cccc4ccccc34)c12` the value was 0.333.
Consider `CCCCN(CCCC)c1c(C#N)cc(S(=O)(=O)Nc2ccccc2)cc1C#N`, for which the drug effect was 0.135.
For `NS(=O)(=O)c1cncc(-c2ccc3nccc(-c4cn[nH]c4)c3n2)c1` the value was 0.111.
Turning to `Cc1nn2c(O)c3c(nc2c1-c1ccc(F)cc1)CCCC3`, the drug effect was 0.45.

The values are drawn from the supplement of paper PMC6805474.
